About 3,200 (7.3%) of roughly 44,000 sequences were called active. Cut-off read from the data, not from the text of the source: active = GI50 up to about 1.1 µM and inactive = higher. What follows is part of a selection rich in actives, with near analogues and random picks from the rest. Entries with a potency or affinity are not part of this list.
The substances below were run on DU-145.
“[Bis(aminomethyl)dimethylsilane]tetrachloroplatinum(IV), CHEMBL2146190” gave a GI50 of 5.02 µM.
“[Bis(aminomethyl)pentamethylenesilane]tetrachloropaltinum(IV), CHEMBL2146204” was tested, and the GI50 was 0.344 µM.
“[Bis(aminomethyl)pentamethylenesilane]dichloropaltinum(II), CHEMBL2146202” gave a GI50 of 1.29 µM.
In the case of “[Bis(aminomethyl)tetramethylenesilane]tetrachloropaltinum(IV), CHEMBL2146189”, the GI50 is reported as 2.22 µM.
CISPLATIN, CHEMBL11359 showed a GI50 of 1.99 µM.
“[Bis(aminomethyl)tetramethylenesilane]dichloropaltinum(II), CHEMBL2146205” was tested, and the GI50 was 8.15 µM.
